Results on seven compounds are retold here after PubChem BioAssay (EPA / NIEHS).

The nature of test [1]: IUF_NPC1b_proliferation_BrdU_72hr: Leibniz Research Institute for Environmental Medicine (IUF) 72-hour Neural Progenitor Cell Bromodeoxyuridine (BrdU) Proliferation Assay (NPC1b) (AID 2284207). A digest of the protocol:
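Neural progenitor spheres of human fetal origin are treated for three days; BrdU added for the last 16 h is quantified by luminescence ELISA, with DMSO as baseline and EGF/FGF omission as positive control.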

The nature of test [2]: IUF_NPC1a_proliferation_area_72hr: Leibniz Research Institute for Environmental Medicine (IUF) 72-hour Neural Progenitor Cell Proliferation Area Assay (NPC1a) (AID 2284208). The method, boiled down: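 Spheres of 0.3 mm are plated singly in growth-factor medium and exposed from day 0. After three days at 37C and 5% CO2, sphere area is measured by phase contrast imaging, with activity referenced to DMSO.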

Test [3] can be described thus: IUF_NPC1_viability_72hr: Viability Assessment at 72 hours in the Leibniz Research Institute for Environmental Medicine (IUF) Neural Progenitor Cell Proliferation Assay (NPC1) (AID 2284209). A digest of the protocol:
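Spheres of primary human neural progenitors were plated singly in proliferation medium and treated for 72 h. Mitochondrial reduction of resazurin was then measured by fluorescence and analysed against DMSO controls.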

The nature of test [4]: CCTE_Mundy_HCI_Cortical_Synap_Neur_Matur_NeuriteSpotCountPerNeuriteLength: CCTE's Synaptogenesis and Neurite Maturation Assay in rat cortical cells for Neurite Spot Count per Neurite Length, Mundy Lab (AID 2284210). A digest of the protocol: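 Neurite-associated synapse density (synaptophysin puncta per unit neurite length) is measured by fluorescence high-content imaging in rat cortical cultures treated from DIV 7 and fixed at DIV 12, with DMSO as negative control.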

Test [5] is described as follows: CCTE_Mundy_HCI_Cortical_Synap_Neur_Matur_BPCount: CCTE's Synaptogenesis and Neurite Maturation Assay in rat cortical cells for Branch Point Count, Mundy Lab (AID 2284211). The method, boiled down:
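HCI read-out of branch points from MAP2/synaptophysin/Hoechst immunofluorescence; rat cortical cultures, AraC DIV 5, dosing DIV 7, fixed DIV 12; fit in positive direction vs DMSO baseline.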

Test [6] in a line: CCTE_Mundy_HCI_Cortical_NOG_NeuriteCount: CCTE's Neurite Outgrowth Assay in rat cortical cells for Neurite Count, Mundy Lab (AID 2284212).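 Further: cells fixed about two days after chemical exposure began.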 A digest of the protocol:
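Rat cortical primary cells; compound added 2 h post-plating, 1/10 dilution of working solution. Anti-betaIII-tubulin/AF488 ICC; ArrayScan neurite count vs DMSO.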

Test [7] in a line: CCTE_Mundy_HCI_Cortical_Synap_Neur_Matur_NeuriteLength: CCTE's Synaptogenesis and Neurite Maturation Assay in rat cortical cells for Neurite Length, Mundy Lab (AID 2284214). A digest of the protocol:
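Cultures of rat primary cortical cells received chemical at DIV 7 and were fixed at DIV 12, after glial arrest with AraC at DIV 5. Neurite length was measured by automated imaging of MAP2 immunofluorescence.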

The nature of test [8]: CCTE_Mundy_HCI_Cortical_Synap_Neur_Matur_NeuriteSpotCountPerNeuron: CCTE's Synaptogenesis and Neurite Maturation Assay in rat cortical cells for Neurite Spot Count per Neuron Count, Mundy Lab (AID 2284215). A digest of the protocol: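 Rat cortical primary cultures; AraC DIV 5 to arrest glia; dosing + media change DIV 7; fixed DIV 12. Anti-MAP2/anti-synaptophysin, Hoechst nuclei; HCI puncta count per neuron, positive fitting direction vs DMSO.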

A short description of test [9]: CCTE_Mundy_HCI_Cortical_Synap_Neur_Matur_SynapseCount: CCTE's Synaptogenesis and Neurite Maturation Assay in rat cortical cells for Synapse Count, Mundy Lab (AID 2284218). A digest of the protocol: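 Cells were plated, allowed 2 hr to attach, treated with AraC at DIV 5, then exposed to chemicals from DIV 7 until DIV 12. After fixation and MAP2/synaptophysin immunolabelling, synapses per neuron were quantified by automated imaging against DMSO.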

Test [10] in a line: CCTE_Mundy_HCI_Cortical_Synap_Neur_Matur_CellBodySpotCount: CCTE's Synaptogenesis and Neurite Maturation Assay in rat cortical cells for Cell Body Spot Count, Mundy Lab (AID 2284223). The method, boiled down:
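Rat cortical neurons; AraC @ DIV 5; dose + media change DIV 7; fix DIV 12; anti-MAP2/anti-synaptophysin IF, Hoechst; HCI count of soma synaptophysin puncta/neuron; DMSO = negative control.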

The nature of test [11]: CCTE_Mundy_HCI_hNP1_Pro_ResponderAvgInten: CCTE's Proliferation Assay in human neuroprogenitor cells, Mundy Lab (AID 2284224; active means hit-call score of the fitted dose curve at least 0.9, where 1 is the maximum;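 further: human neural progenitor cells hNP1 derived from WA09 embryonic stem cells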). The method, boiled down:
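Human neuroprogenitors (hNP1, WA09 lineage) receive test chemical after 40 to 44 hours of attachment. A four-hour BrdU pulse begins twenty hours later, followed by fixation and high content imaging; signal is referenced to DMSO controls.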

Test [12] in a line: CCTE_Mundy_HCI_hN2_NOG_NeuriteCount: CCTE's Neurite Outgrowth Assay in human hN2 cells for Neurite Count, Mundy Lab (AID 2284219; active means hit-call score of the fitted dose curve at least 0.9, where 1 is the maximum). A digest of the protocol: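 In this morphology assay, hNP1-derived neurons received test chemical 2 h post-plating and were fixed two days later in warm paraformaldehyde/sucrose containing Hoechst 33342. Neurites, labelled by rabbit anti-βIII-tubulin (1:800) and Alexa Fluor-488 (1:500), were counted automatically.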

The nature of test [13]: CCTE_Mundy_HCI_hN2_NOG_NeuriteLength: CCTE's Neurite Outgrowth Assay in human hN2 cells for Neurite Length, Mundy Lab (AID 2284220; active means hit-call score of the fitted dose curve at least 0.9, where 1 is the maximum). The method, boiled down:
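Using βIII-tubulin immunofluorescence and Hoechst nuclear counterstain, this component quantifies neurite length in hNP1-derived neurons.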

The nature of test [14]: CCTE_Mundy_HCI_hN2_NOG_NeuronCount: CCTE's Neurite Outgrowth Assay in human hN2 cells for Neuron Count, Mundy Lab (AID 2284221; active means hit-call score of the fitted dose curve at least 0.9, where 1 is the maximum). The method, boiled down: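 Read-out is the number of betaIII-tubulin-positive neurons imaged by automated high-content analysis, with DMSO as negative control.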

SMILES strings stand for the structures. “And” between values parts separate entries of the source, which are not always exact repeats. Equal values may be shown once. Records with an inconclusive call do not appear. More than one record can exist for a structure, and the calls need not agree. The source made the active and inactive calls. How the source made its calls, unless noted: active means hit-call score of the fitted dose curve at least 0.9, where 1 is the maximum; inactive means score below 0.9.

Usually AC50 stands for the concentration giving half of the maximal activity seen. `CCOP(=S)(OCC)Oc1cc(C)nc(C(C)C)n1`: the result in test [1], in test [2], in test [3], in test [4], in [6] and in [8] was inactive. Moreover, the compound was called inactive in test [9], in test [10] and in test [11]. Besides, the half-maximal activity concentration (AC50) in test [5] and in test [7] was 50 µM (active) each time.
Consider `CCOP(=S)(OCC)OC(Cl)C(Cl)(Cl)Cl` (configuration not stated), for which the AC50 in test [1] was 1.35 µM (active); in [4] it was 16.5 µM (active); in test [5], 70.5 µM (active) and 13.3 µM (active); in [6], 75.7 µM (active) and 31.8 µM (active); in test [7] it was 85.1 µM (active) and 12.1 µM (active); in test [8], 83.9 µM (active) and 16.2 µM (active). The AC50 in test [9] is 85.8 µM (active) and 15.9 µM (active); in [10], 16.7 µM (active); in test [11], 50 µM (active) and 75.1 µM (active). Moreover, the compound was classed as inactive in test [2], in [3], in test [4] and in test [10].
Regarding `CC[C@H](C)[C@H]1O[C@]2(C=C[C@@H]1C)C[C@@H]1C[C@@H](C/C=C(\C)[C@@H](O[C@H]3C[C@H](OC)[C@@H](O[C@H]4C[C@H](OC)[C@@H](NC)[C@H](C)O4)[C@H](C)O3)[C@@H](C)/C=C/C=C3\CO[C@@H]4[C@H](O)C(C)=C[C@@H](C(=O)O1)[C@]34O)O2`, the AC50 in test [1] is 25 µM (active) and 1.71 µM (active); in test [2] it was 5.17 µM (active) and 2.01 µM (active); in test [3], 6.92 µM (active) and 2.51 µM (active); in test [4], 587 nM (active) and 1 µM (active); in test [5], 428 nM (active) and 668 nM (active); in [6], 1.47 µM (active) and 1.53 µM (active). For the same compound, the concentration at half-maximal activity (AC50) in [7] was 387 nM (active) and 828 nM (active); in test [8], 441 nM (active) and 565 nM (active); in test [9], 522 nM (active) and 658 nM (active); in test [10] it was 1.12 µM (active) and 1.1 µM (active). Moreover, the compound was classed as inactive in test [11].
For `CCOP(=S)(OCC)Oc1ccc2c(C)c(Cl)c(=O)oc2c1`, the outcome in test [4], in test [8], in test [9], in test [10] and in [11] was inactive. In addition, the AC50 in [5] is 50 µM (active); in test [6], 89.6 µM (active); in [7] it was 50 µM (active); in [12], 22.1 µM (active); in [13] it was 18.6 µM (active); in [14], 18.9 µM (active).
For `COP(=O)(OC)C(O)C(Cl)(Cl)Cl` (configuration not stated), the compound was classed as inactive in [1], in test [2], in test [3], in test [4] and in test [6]. Moreover, the AC50 was 26.8 µM (active) in test [5]; 36.9 µM (active) in test [7]; 50 µM (active) in test [8]; 50 µM (active) in test [9]; 50 µM (active) in [11].
Consider `CC(C)N(C(=O)SCC(Cl)=C(Cl)Cl)C(C)C`, for which the call in [1], in test [2], in test [3], in test [5] and in test [6] was inactive. Moreover, the concentration at half-maximal activity (AC50) in test [4] is 25 µM (active); in test [7], 15 µM (active); in test [8], 23.6 µM (active); in test [9] it was 23.7 µM (active); in test [10], 24.1 µM (active).
As to `CON=C(C(=O)OC)c1ccccc1CON=C(C)c1cccc(C(F)(F)F)c1`, the compound was called inactive in [1]. Further, the AC50 in test [2] was 9.57 µM (active); in test [3], 32.8 µM (active); in test [4] it was 0.489 µM (active); in test [5], 0.446 µM (active); in test [6], 1.2 µM (active); in test [7], 0.954 µM (active). Moreover, the half-maximal activity concentration (AC50) is 0.32 µM (active) in [8], 0.664 µM (active) in [9], 3.43 µM (active) in test [10] and 79.9 µM (active) in test [11].
